# Source: PubChem BioAssay
# GLP1R ag: agonists of human GLP-1 receptor | HEK293 GLP-1R CRE-luciferase, luminescence, 4-6 h; cells express a hypersensitive GLP-1R form | Potency, µM (series often up to 45.6 µM), inactives show at the highest dose activation, most hits filed as activators | 380,000 tested, 0.007% active | AID 624172 | P43220; note: % of control where 0% means no effect
# Target sequence (P43220 whole entry, looked up): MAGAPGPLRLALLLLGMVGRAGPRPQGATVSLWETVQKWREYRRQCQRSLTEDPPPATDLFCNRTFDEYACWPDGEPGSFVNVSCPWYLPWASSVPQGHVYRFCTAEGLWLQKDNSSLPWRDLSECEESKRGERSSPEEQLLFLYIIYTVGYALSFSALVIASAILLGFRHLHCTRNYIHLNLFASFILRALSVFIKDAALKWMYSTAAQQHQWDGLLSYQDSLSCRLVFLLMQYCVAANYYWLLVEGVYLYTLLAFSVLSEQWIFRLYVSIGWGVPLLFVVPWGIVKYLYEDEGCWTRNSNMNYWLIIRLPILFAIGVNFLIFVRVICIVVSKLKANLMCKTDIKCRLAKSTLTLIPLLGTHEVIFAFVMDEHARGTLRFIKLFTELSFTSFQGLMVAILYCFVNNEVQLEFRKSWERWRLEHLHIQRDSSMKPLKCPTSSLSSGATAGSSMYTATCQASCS
# RORg inh: ROR gamma (mouse) transcription inhibition | P51450 | Drosophila S2 Gal4-RORgamma UAS-luciferase reporter, 20 h | Potency, µM (top dose mostly 53.6 µM), inactives show at the top dose activity change, negative = inhibition, most hits filed as inhibitors | 310,000 tested, 5.4% active | AID 2551; note: % is set by controls: 0 for no effect and ±100 for the full control effect; nearly all actives have a fitted effect of over 60% in size
#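 Drosophila Schneider cells stably carrying a metallothionein-driven Gal4 DBD–ROR gamma fusion and a UAS-Photinus luciferase reporter were exposed to compound for 1 hr, then induced with copper sulfate (700 uM final) for 20 hr at ambient temperature before luminescence reading.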
# HEK293 tox: cytotoxic in the GLP-1 receptor inverse agonist counter-screen; HEK293 cAMP-luciferase reporter cells, luminescence, 24 h; Potency, µM (series often up to 38.3 µM), for inactives: top-dose activity change, negative = inhibition, hits mostly inhibitors; 410,000 tested, 0.13% active; AID 624418;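 note: loss of luciferase light is scored as toxicity; % is set by controls: 0 for no effect and ±100 for the full control effect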
#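 To flag toxic compounds, the library was rerun on cells for 24 hr at 37 deg C and 5% CO2. Viability-linked luminescence was captured 12 min after adding luciferase detection reagent.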
# GLP-1R inv ag: acts as inverse agonist at human GLP-1 receptor. 410,000 tested, 1.6% active. P43220. HEK293 GLP-1R CRE-luciferase, luminescence, 24 h; GLP-1R form is constitutively active. Potency, µM (top dose mostly 38.3 µM), for the others: at the top dose activity change, negative = inhibition, hits mostly inhibitors. AID 624417; note: % is set by controls: 0 for no effect and ±100 for the full control effect; nearly all actives have a fitted effect of over 55% in size
#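 Cells are plated, allowed 12 hours at 37 deg C, then treated with compounds for 24 hr before luciferase detection reagent is added and luminescence is read after 12 min at room temperature. The HEK293 line carries constitutively active GLP-1R with a cAMP-responsive reporter.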
# Gal4-VP16 FLuc: counter-screen for ROR gamma inhibitors: Gal4-VP16 reporter. Drosophila S2 Gal4-VP16 UAS-luciferase, luminescence, 20 h. Potency, µM (doses to about 53.6 µM), for inactives: at the top dose activity, negative = inhibition, most hits filed as inhibitors. 310,000 tested, 3.5% active;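 note: Gal4-VP16 expression switched on by copper sulfate through the metallothionein promoter; % is set by controls: 0 for no effect and ±100 for the full control effect; nearly all actives have a fitted effect of over 50% in size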
# An asterisk follows results filed as active; ? = inconclusive; · = no result shown; [ ] = remark or other dose. Hits are enriched below; roughly 5.9% of the tested compounds scored in any of these assays. Calls come from the whole dose curve; as a rule, active = well fitted curve in the direction sought with a large enough effect; inconclusive = small, poorly fitted or top-dose-only effect, or another doubt; inactive = no such curve, though single readings can be large; an effect the other way counts as inactive or inconclusive. Potency is the fitted concentration of half-maximal effect.
SMILES,GLP1R ag,RORg inh,HEK293 tox,GLP-1R inv ag,Gal4-VP16 FLuc
O=C(N/N=C/c1ccco1)C1CC1(c1ccccc1)c1ccccc1 (stereo not drawn),-18.9%,0.355µM*,-3.4%,10µM*,?
CCOC(=O)c1cnc(-n2nc(C)cc2C)nc1NC,9.6%,1.58µM*,?,?,5.62µM*
C=CCn1c(O)c(N=NC(=S)Nc2cccc(OC)c2)c2ccccc21,-3.1%,0.794µM*,?,?,2.51µM*
C/C(=N\Nc1cccc2cccnc12)c1ccccn1,1.2%,0.631µM*,?,?,3.98µM*
CCOC(=O)c1cnc(-n2nc(C)cc2C)nc1NNc1nc(-c2ccccc2)cc(-c2ccccc2)n1,0.0%,0.794µM*,0.9%,22.9%,0.708µM*
Cc1ccc(SCCCCN2CCOCC2)cc1,-1.7%,-38.7%,-1.0%,-24.3%,1.4%
CN(C)C(=O)C1C2NC(=S)N(c3cccc(Cl)c3)C1(C)Oc1ccc(Cl)cc12 (stereo not drawn),9.7%,10µM*,-4.2%,?,?
CCC(C(=O)NCCCN(CC)CC)n1ncn2c(cc3occc32)c1=O (stereo not drawn),·,·,-3.1%,-13.9%,·
CCc1ccccc1NC(=O)CN1C(=O)CCc2cc(S(=O)(=O)N3CCCCC3)ccc21,·,·,6.1%,-29.6%,·
COc1ccc(-c2cc3ccccc3n2CC(O)CN2CCOCC2)cc1 (stereo not drawn),2.9%,16.3%,-6.3%,?,0.1%
Cc1nnsc1-c1nc2ccccc2n1C(CCc1ccccc1)c1nc2ccccc2[nH]1 (stereo not drawn),·,·,-15.7%,11.2µM*,·
CC(C)(C)c1ccc(C(=O)NCC(=O)N2CCCC2)cc1,4.3%,20.7%,-8.0%,2.8%,?
Cc1c(CCC(=O)N2CCC(C(=O)O)CC2)c(=O)oc2cc3oc4c(c3cc12)CCCC4,-4.2%,?,1.9%,16.6%,?
COc1cccc(C(=O)NC(=S)Nc2ccccc2N2CCCC2)c1,25.0%,3.98µM*,?,5.01µM*,12.6µM*
CCc1cccc(NC(=O)C2CCCN(c3ncnc4c3nc3n4CCCCC3)C2)c1 (stereo not drawn),7.5%,?,-10.4%,6.31µM*,0.2%
COc1cccc(NC(=O)C2(C)CCN2CCc2ccccc2)c1 (stereo not drawn),4.9%,·,0.3%,11.2µM*,·
CCC(C)NC(=O)Cn1c(=O)n(-c2ccc(C)c(C)c2)c(=O)c2c(C)c(C(=O)N(CC)CC)sc21 (stereo not drawn),·,·,1.0%,12.8%,·
COCCCNC(=S)N1CCN(c2nc3ccccc3s2)CC1,7.0%,?,-2.1%,-7.8%,17.5%
COc1cccc([C@@H]2Oc3ccc(OC)cc3C(=O)[C@H]2OC(=O)NS(=O)(=O)c2ccc(C)cc2)c1,·,?,·,·,4.3%
CC1=C(C(=O)NCc2cccc(Br)c2)C2(CCCCC2)OC1=O,1.0%,·,-13.9%,?,·
N/C(=N\c1nc2ccccc2o1)NC(=O)c1ccccc1,1.1%,7.08µM*,-1.1%,7.1%,-25.3%
COc1cccc2cc(C(=O)Oc3ccccc3)c(=O)oc12,2.4%,?,4.1%,9.5%,10µM*
COc1cccc(NC(=O)c2oc3ccccc3c2NC(=O)c2ccc(F)c(F)c2)c1,·,·,3.4%,-6.3%,·
Cc1cc(C)nc(NC(=S)NC(=O)c2ccccc2)n1,-2.4%,?,10.1%,58.1%,?
CCOc1ccc(Cl)cc1CNCCCSc1nnnn1C,·,·,-7.3%,?,·
SMILES,GLP1R ag,RORg inh,HEK293 tox,GLP-1R inv ag,Gal4-VP16 FLuc
O=C(NCc1ccccc1)c1cccc(COc2ccc(Cl)cc2)c1,-1.9%,?,12.6%,?,?
CCN(CC)C1CCN(C(=O)c2cc(COc3ccccc3SC)on2)C1 (stereo not drawn),-0.7%,0.0%,4.2%,7.08µM*,-13.1%
NS(=O)(=O)c1ccc(CCNC(=O)c2nc(SCc3ccccc3F)ncc2Cl)cc1,·,·,-16.4%,-19.3%,·
CC(=O)[C@@]1(O)CC[C@H]2[C@@H]3C=C(Cl)C4=CC(=O)CC[C@]4(C)[C@H]3CC[C@@]21C,-3.2%,·,·,·,·
Cc1cc(C)cc(NC(=S)Nc2ccccn2)c1,-0.9%,1.12µM*,?,?,4.47µM*
O=C(CSCc1cnn(-c2ccccc2)c1-n1cccc1)Nc1ccc(F)cc1F,·,·,-11.9%,?,·
O=C(NN=Cc1c(O)ccc2ccccc12)C1CC1,-1.1%,·,-18.6%,?,·
CN(C)Cc1ccccc1-c1nc(NCc2cccs2)c2ccccc2n1,·,-32.5%,·,·,-10.7%
COc1ccc(OC)c(C2OCCC=CC2C)c1 (stereo not drawn),·,-16.3%[10 µM],·,·,-1.0%[10 µM]
Cc1ccc(-c2nnc(Nc3ccc(F)cc3)c3ccccc23)cc1S(=O)(=O)N1CCN(C)CC1,·,·,-5.7%,1.6%,·
CCC(/C=C1\Oc2ccc(OC)cc2N1C)=C\c1sc2ccccc2[n+]1CCCS(=O)(=O)[O-],-5.0%,·,-15.6%,-15.8%,·
Clc1ccc(-c2csc(Nc3ccccc3)[n+]2Cc2ccco2)c(Cl)c1,-5.3%,17.2%,6.2%,2.82µM*,-5.4%
COc1cc(NS(=O)(=O)c2cccc([N+](=O)[O-])c2)c2ncccc2c1,·,1.12µM*,·,·,2µM*
Cc1ccc(/C(N)=N/OC(=O)c2ccco2)cc1,-12.7%,?,1.2%,6.9%,?
O=C(NC(=S)Nc1ccc(CN2CCOCC2)cc1)c1ccc2c(c1)OCCO2,10.6%,?,?,-21.6%,?
Cc1cc(C)nc(SCc2ccc(C(=O)N/N=C/c3cccc(O)c3O)cc2)n1,0.3%,1.41µM*,?,-1.0%,1.58µM*
O=C1CCC=C1C(O)c1ccc(Cl)cc1 (stereo not drawn),·,9.5%,·,·,-20.5%
CCOC(=O)c1cnc(-n2nc(C)cc2C)nc1Nc1ccc(N(C)C)cc1,5.5%,0.794µM*,1.12µM*,1.58µM*,1.12µM*
CC(C)N=C(NS(=O)(=O)c1ccccc1)C(Cl)(Cl)Cl,-7.1%,7.08µM*,?,3.98µM*,?
CC[C@@]1(O)C[C@H](O[C@H]2C[C@@H](N(C)C)[C@@H](O[C@H]3C[C@@H](O)[C@@H](O[C@H]4CCC(=O)[C@@H](C)O4)[C@@H](C)O3)[C@@H](C)O2)c2c(cc3c(c2O)C(=O)c2c(O)cccc2C3=O)[C@H]1C(=O)OC,-6.4%,0.316µM*,·,·,0.562µM*
COC(=O)c1c(NC(=O)CCl)sc(C(=O)N2CCOCC2)c1C,6.1%,10µM*,-21.3%,?,1.78µM*
CC(C)N=C1NN=C(c2ccc(F)cc2)CS1,-0.6%,7.08µM*,21.9%,?,?
